Assay outcomes from PubChem BioAssay.
An excerpt weighted towards active compounds, which were near 28% of everything screened.
CYP2C19 activ: increases human CYP2C19 enzyme activity | P33261 | recombinant CYP2C19, luciferin-H EGE luminescence; hits give high values; 0 = fully inhibited enzyme, 1 = untreated enzyme | activation factor at 5 µM | 96,000 tested, under 10 active | AID 1025;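 active = activation factor of at least 2 at 5 µM in the primary screen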;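 note: 0 = wells with 2.5 mM tranylcypromine and 1 = vehicle-only wells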
Target sequence (P33261 whole entry, looked up): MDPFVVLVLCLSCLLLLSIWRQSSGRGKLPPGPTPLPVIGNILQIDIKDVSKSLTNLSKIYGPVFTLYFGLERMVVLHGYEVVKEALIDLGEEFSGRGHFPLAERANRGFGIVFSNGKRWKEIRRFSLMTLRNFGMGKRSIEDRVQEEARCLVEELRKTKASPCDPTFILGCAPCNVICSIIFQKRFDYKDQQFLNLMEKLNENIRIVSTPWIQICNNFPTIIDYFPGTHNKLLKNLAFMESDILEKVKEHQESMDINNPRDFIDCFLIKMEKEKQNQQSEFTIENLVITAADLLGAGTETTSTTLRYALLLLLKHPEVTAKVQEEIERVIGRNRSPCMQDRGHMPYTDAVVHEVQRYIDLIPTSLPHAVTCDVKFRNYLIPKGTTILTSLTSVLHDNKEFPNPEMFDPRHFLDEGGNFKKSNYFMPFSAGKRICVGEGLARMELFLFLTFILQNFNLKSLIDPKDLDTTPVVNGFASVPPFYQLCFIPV
CYP2C9 activ: activators of human CYP2C9 | recombinant CYP2C9, luciferin-H conversion, luminescence; hits give high values; factor 1 = untreated enzyme, 0 = blocked | activation factor at 5 µM | actives 1.4% (n = 96,000);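 active = activation factor of 2 or more for CYP2C9 at a 5 µM dose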;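 note: 0 = sulfaphenazole-blocked wells and 1 = vehicle-only wells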
CYP2C9 inhib: blocks human cytochrome P450 2C9 | P11712 | CYP2C9 Supersomes, luciferin-H conversion, luminescence | inhibition, % at 5 µM | actives 20% (n = 96,000);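 active = blocking of liver enzyme CYP2C9 beyond about 50% at 5 µM, limit read from the data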
PLK1 PBD inh: Plk1 (human) PBD binding inhibition. P53350. Plk1 PBD phosphopeptide binding, fluorescence polarization. inhibition, %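 (tested at about 20 µM)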. actives 0.13% (n = 97,000). AID 693; in the data active = inhibition above about 34%, passing the limit was not always enough
CYP2C19 inh: blocks human cytochrome P450 2C19 | P33261 | CYP2C19 Supersomes, luciferin-H EGE luminescence, 30 min | inhibition, % at 5 µM | actives 21% (n = 96,000) | AID 778;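 active = CYP2C19 inhibition above a set limit at 5 µM in the primary screen, cut at about 50% in these data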;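 note: plate controls were negative control wells for no effect and 2.5 mM tranylcypromine positive control for full effect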
PLK1 inh: inhibitors of human PLK1 kinase. P53350. AID 619. recombinant PLK1 kinase, TR-FRET peptide phosphorylation. actives 0.53% (n = 97,000). inhibition, % at 10 µM;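 active = inhibition of 50% or more in the single-concentration screen; inactive = inhibition below 50%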;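 note: 0% = DMSO max control and 100% = H-89 dihydrochloride min control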
* = called active by the depositor; . = no result shown.

SMILES | CYP2C19 activ | CYP2C9 activ | CYP2C9 inhib | PLK1 PBD inh | CYP2C19 inh | PLK1 inh
Cc1ccc(S(=O)(=O)N(C)Cc2ccc(-c3nnc4n3CCC4)cc2)cc1 | 0.1 | 0.6 | 41 | -42 | 88* | -12
CC(C)CN(C#N)c1nc(N2CCOCC2)nc(N2CCOCC2)n1 | 0.8 | 0.5 | 51* | 20 | 20 | -1
CC1(C)C(=O)OC(c2c(F)c(F)c(F)c(F)c2F)C2(CCCCC2)C1=O (centres undefined) | 0.9 | 1 | 0 | 6 | 7 | -10
O=C(NCCN1Cc2ccccc2C1=O)c1cccs1 | 0.2 | 0.8 | 22 | 18 | 77* | -13
CC(=O)Nc1cc(C(=O)OC(C(=O)c2ccccc2)c2ccccc2)ccc1C (centres undefined) | 0.4 | 0.4 | 60* | -8 | 59* | -12
CCC(c1nnnn1C(C)(C)CC)N(CCN1CCOCC1)Cc1cc2cc(C)ccc2[nH]c1=O (centres undefined) | 0.2 | 0.9 | 6 | -3 | 82* | -4
COCCNc1oc(-c2ccccc2Cl)nc1C#N | 0.1 | 0.3 | 69* | 0 | 88* | -8
CSC1=NCCN1C(=O)Cc1ccc(Cl)cc1 | 0.4 | 0.7 | 27 | 17 | 57* | -7
N#Cc1c(C(F)(F)F)cc(-c2ccc(Cl)cc2)[nH]c1=O | 1 | 0.4 | 55* | -4 | 0 | -13
O=C(Nc1ccccc1Oc1ccccc1)c1cnccn1 | 0.8 | 0.9 | 11 | -5 | 24 | -15
CCOc1ccc(NC(=O)CCSc2nc3c(c(CC)c2C#N)C(=O)CC(C)(C)C3)cc1 | 0.1 | 0.1 | 90* | -9 | 90* | -10
Cc1nn(C(C)C(=O)NNC(=S)Nc2ccc(F)cc2)c(C)c1[N+](=O)[O-] (centres undefined) | 0.9 | 0.4 | 55* | -16 | 8 | 10
CCCn1nc(-c2nnc(-c3ccc(C)c(C)c3)o2)c2ccccc2c1=O | 1 | 0.8 | 19 | -28 | -3 | -1
CCc1c(C)nc(SC)n(CC#N)c1=O | 1.1 | 1.2 | -21 | -6 | -14 | -8
Cc1ccccc1Cn1c(C(C)O)nc2ccccc21 (centres undefined) | 0.4 | 1 | -3 | -9 | 59* | -7
Cc1ccnc(NS(=O)(=O)c2ccc(NS(=O)(=O)c3cccs3)cc2)n1 | . | . | . | 9 | . | -20
Cc1cc(/C=N/n2cnnc2)c(C)n1-c1cc(Cl)ccc1Cl | 0 | 0.2 | 79* | -7 | 100* | -7
CCOc1ccc(OCC)c(N=c2oc3c(C)ncc(CO)c3cc2C(N)=O)c1 | 1 | 0.8 | 21 | -20 | -2 | -4
O=C1CCC([N+](=O)[O-])C(c2cccc(Cl)c2Cl)N1 (centres undefined) | 1.1 | 0.9 | 11 | -24 | -11 | -8
CS(=O)(=O)N(CC(=O)N1CCCC1)c1cc(Cl)c(Cl)cc1Cl | 0.1 | 0.5 | 45 | -7 | 90* | -9
O=S(=O)(c1cccc(-c2nnco2)c1)N1CCCC1 | 0.8 | 1.2 | -15 | -32 | 17 | 0
CCCn1c(NC(=O)c2ccccc2)nc2ccccc21 | 1 | 1.2 | -22 | 10 | 3 | -5
Cc1cc(C)n2nc(C(=O)NCCc3ccccc3)nc2n1 | 0.8 | 1 | 5 | -14 | 18 | -4
CC(=O)Nc1ccc(NC(=O)C2CC(=O)N=C(N)S2)cc1 (centres undefined) | 1 | 1 | 1 | -38 | -2 | -19
O=C(CSc1ncn[nH]1)Nc1ccc2c(c1)OCCO2 | 0.7 | 0.8 | 24 | -6 | 27 | -19
SMILES | CYP2C19 activ | CYP2C9 activ | CYP2C9 inhib | PLK1 PBD inh | CYP2C19 inh | PLK1 inh
N#C/C(=C\c1ccc(F)cc1)c1n[nH]c(Cn2cncn2)n1 | 0.5 | 0.4 | 58* | -9 | 49 | -5
CC(=O)c1c(C)[nH]c(C(=O)N2c3ccccc3CC2C)c1C (centres undefined) | 0.2 | 0.2 | 78* | -35 | 77* | -12
CCN(C(=O)CN1CCN(c2ccc(O)cc2)CC1)c1c(N)n(Cc2ccccc2)c(=O)[nH]c1=O | 1 | 1 | -2 | -13 | 0 | -5
CCNCCNc1ccc(Cl)cc1[N+](=O)[O-] | . | . | . | 1 | . | -1
CCOC(=O)Cn1c(=O)oc2cc(S(=O)(=O)Nc3cc(Cl)ccc3OC)ccc21 | 0.6 | 0.4 | 61* | 3 | 36 | -20
CCCCn1nnnc1SCC(=O)Nc1ccc(F)cc1 | 0 | 0.3 | 71* | 0 | 97* | -8
Cc1ccc(S(=O)(=O)N2CCOCC2)cc1C(=O)N1c2ccccc2Sc2ccccc21 | 0.9 | 0.4 | 61* | -4 | 14 | -9
COc1cc(-c2nnc(SCc3cc(=O)oc4cc(C)ccc34)o2)cc(OC)c1OC | 0.3 | 0.2 | 83* | 16 | 66* | 0
O=C1CCCN1c1cccc(Br)c1 | . | . | . | -4 | . | -10
COc1ccc(CNC(=O)c2ccc(C)o2)cc1 | . | . | . | -10 | . | -7
CCN1CCN(C(CNC(=O)c2ccc3c(c2)OCO3)c2cccnc2)CC1 (centres undefined) | 1.2 | 1 | 3 | 2 | -21 | -14
O=C(Nc1ccc2c(c1)OCCO2)C1CCN(S(=O)(=O)c2ccc(Br)s2)CC1 | 0.5 | 1 | 0 | -16 | 49 | -9
CCC(=O)Nc1ccc(/C(C)=N\NS(=O)(=O)c2ccc(C)cc2)cc1 | 0.8 | 0.4 | 61* | -25 | 16 | -10
CCCn1nnnc1SCC(=O)NCc1cccs1 | 0.3 | 1.1 | -6 | 11 | 73* | 0
CCc1ccc(NC(=O)N(CCCN2CCOCC2)C(C)c2cc3cccc(OC)c3o2)cc1 (centres undefined) | 0.6 | 0.3 | 68* | -7 | 40 | 4
COC(=O)c1nn(-c2ccccc2)nc1-c1nn(-c2ccccc2)nc1C(=O)OC | 0.4 | 0.1 | 86* | -21 | 61* | -10
O=C(CC1NC(=O)NC1=O)Nc1cccc2ccccc12 (centres undefined) | 1 | 0.9 | 5 | -1 | 3 | -12
Cc1ccc(C)c(-n2c(C)cc(/C=N/NC(=O)c3c(C)nc4cc(C)ccn34)c2C)c1 | . | . | . | -11 | . | -7
Cc1cc(Oc2ccccc2)nc(SCC(=O)Nc2ccc(Cl)cc2Cl)n1 | 0 | 0.1 | 93* | -6 | 99* | -9
Cc1oc(-c2cccc(Cl)c2)nc1CN1CCCC(C(=O)NCc2ccco2)C1 (centres undefined) | 0.9 | 0.8 | 18 | 8 | 15 | 3
Cc1nn(CC(O)CN2c3ccccc3Sc3ccccc32)c(C)c1Br (centres undefined) | 0.1 | 0.1 | 93* | -18 | 89* | -8
O=C(CNC(=O)Cn1ccc2ccccc2c1=O)NCCCN1CCCCCC1 | 1.2 | 1.2 | -17 | . | -17 | .
CC(O)(CS(=O)(=O)Cc1ccccc1)C(=O)Nc1cccc(C(F)(F)F)c1 (centres undefined) | 0.6 | 0.9 | 6 | -28 | 43 | -5
O=C(c1nn(Cc2ccccc2)c(=O)c2ccccc12)N1CCN(c2ccccn2)CC1 | 0.7 | 0.6 | 44 | 0 | 33 | -18
COCC(=O)NC1CCN(C(=O)NCc2ccccc2)CC1 | 1 | 1.1 | -6 | -15 | 0 | -6
O=C(Nc1cnccn1)c1ccncc1 | 0.9 | 1 | 4 | 11 | 11 | -6
